Screening results (PubChem BioAssay)
The full list was thinned out, with hits kept by preference.
IL-1B inflam inh = qHTS for Inhibitors of Inflammasome Signaling: IL-1-beta AlphaLISA Primary Screen; THP-1 LPS/ATP IL-1B secretion, AlphaLISA, 16 h; hits give low values; activity change, % at 57.5 µM; 360,000 compounds, 4.7% hits; in the data active = activity change below about -50%; inconclusive = mostly about -30% to -49%
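THP-1 cells pretreated 1 hr with compounds (up to 57.5 uM final), then stimulated with LPS (250 ng/mL final) plus ATP (1.25 mM final); secreted IL-1B measured by AlphaLISA after 16 hr, decreased signal indicating inhibition.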
ALOX12 inh = Primary qHTS assay for inhibitors of human arachidonate 12S-lipoxygenase (ALOX12): Round 2 | Polyunsaturated fatty acid lipoxygenase ALOX12 (Homo sapiens), P18054 | 580,000 compounds, 1.1% hits | Potency, µM (doses to about 108 µM), for the others: at the top dose activity change, negative = inhibition, actives largely listed as inhibitors | purified 12hLO, xylenol orange hydroperoxide absorbance; note: potency is the fitted concentration of half-maximal effect
Target sequence (P18054 whole entry, looked up): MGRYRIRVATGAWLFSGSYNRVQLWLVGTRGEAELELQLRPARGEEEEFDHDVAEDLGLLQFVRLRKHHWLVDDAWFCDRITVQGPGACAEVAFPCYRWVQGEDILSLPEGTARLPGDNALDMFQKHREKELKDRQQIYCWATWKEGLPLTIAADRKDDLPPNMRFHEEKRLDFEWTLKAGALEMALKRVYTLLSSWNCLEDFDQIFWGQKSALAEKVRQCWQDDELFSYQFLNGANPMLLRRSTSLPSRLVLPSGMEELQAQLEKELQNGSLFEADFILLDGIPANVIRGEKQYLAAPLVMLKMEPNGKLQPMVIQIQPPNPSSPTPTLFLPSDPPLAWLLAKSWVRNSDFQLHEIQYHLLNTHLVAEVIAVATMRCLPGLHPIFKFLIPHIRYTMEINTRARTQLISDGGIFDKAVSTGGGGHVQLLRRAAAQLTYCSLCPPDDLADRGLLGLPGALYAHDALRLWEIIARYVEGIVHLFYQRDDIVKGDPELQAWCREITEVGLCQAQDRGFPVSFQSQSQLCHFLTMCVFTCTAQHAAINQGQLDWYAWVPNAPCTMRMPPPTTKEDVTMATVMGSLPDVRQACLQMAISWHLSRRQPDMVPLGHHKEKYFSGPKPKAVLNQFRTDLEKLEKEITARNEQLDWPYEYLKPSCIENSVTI
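Purified human 12hLO at 150 nM in 25 mM Hepes, 0.01% Triton X-100, pH 7.0, preincubated 15 min at room temperature with compound. Reaction started with 40 uM arachidonic acid, 30 min at room temperature. Hydroperoxide measured by Fe-xylenol orange, 573/405 nm absorbance ratio.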
TDP1 cell noCPT = qHTS for Inhibitors of human tyrosyl-DNA phosphodiesterase 1 (TDP1): qHTS in cells in absence of CPT; AID 686978, 2013; DT40 Tdp1-/- hTDP1 cells, no CPT, ATP luminescence, 48 h; 420,000 compounds, 15% hits; Potency, µM (series often up to 46.2 µM), for the others: top-dose activity change, negative = growth inhibition, hits mostly inhibitors; note: potency is the fitted concentration of half-maximal effect; nearly all actives have a fitted effect of over 55% in size
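Readout: luminescence from CellTiter-Glo after 30 min in the dark at RT. Cells: DT40 Tdp1-/- with stable hTDP1, 400/well. Exposure: compounds alone, ≥48 hr, 37 °C.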
HT1080 IDH1KD tx = qHTS for induction of synthetic lethality in tumor cells producing 2HG: qHTS for the HT-1080-IDH1KD cell line | HT-1080 IDH1 knockdown viability, ATP luminescence, 48 h | Potency, µM (titrated, usually from 46.1 µM), without a hit: at the top dose activity, negative = toxicity, usual class: cytotoxic | 360,000 compounds, 2% hits | AID 686971, 2013;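 note: potency is the fitted concentration of half-maximal effect; 0% = DMSO wells and -100% = cell-free medium wells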
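Viability of IDH1-knockdown HT-1080 fibrosarcoma cells was assessed by CellTiter-Glo after 48 h at 37 °C with titrated compound; concentration-effect curves were classified by fit quality and response size.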
DT40 TDP1 CPT = qHTS for Inhibitors of human tyrosyl-DNA phosphodiesterase 1 (TDP1): qHTS in cells in presence of CPT; chicken DT40 Tdp1-/-;hTDP1 cells + 20 nM CPT, ATP luminescence, 48 h; Potency, µM (top dose mostly 46.2 µM), for inactives: top-dose activity change, negative = growth inhibition, usual class: inhibitors; 420,000 compounds, 12% hits; AID 686979, 2013; note: potency is the fitted concentration of half-maximal effect; nearly all actives have a fitted effect of over 55% in size
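Chicken DT40 Tdp1-/- cells stably complemented with human TDP1 were seeded at 400 cells/well in medium containing 20 nM camptothecin, exposed to pin-transferred compounds, and grown at 37 °C for at least 48 hr. Viability was read as ATP luminescence.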
HT1080-NT tox = qHTS for induction of synthetic lethality in tumor cells producing 2HG: qHTS for the HT-1080-NT fibrosarcoma cell line; HT-1080-NT fibrosarcoma viability, CellTiter-Glo ATP luminescence, 48 h; Potency, µM (highest dose often 46.1 µM), inactives show top-dose activity, negative = less viability, hits mostly cytotoxic; 360,000 compounds, 1.6% hits;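 note: NT is the 2HG producing partner of a matched IDH1 knockdown line; potency is the fitted concentration of half-maximal effect; 0% = DMSO-treated cells and -100% = media-only wells without cells; nearly all actives have a fitted effect of over 55% in size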
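750 cells/well, RPMI + 5% FBS; 2 h settle, compound pin-transfer, 48 h at 37 degrees C. CellTiter-Glo 10 min RT, luminescence. Normalized to DMSO and media-only wells.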
* marks the source's active call; other numbers are inactive results; ! = not confirmed by another sample; [ ] = remark or other dose. Unless noted, calls come from the whole dose curve; as a rule, active = well fitted curve in the direction sought with a large enough effect; inconclusive = small, poorly fitted or top-dose-only effect, or another doubt; inactive = no such curve, though single readings can be large; an effect the other way counts as inactive or inconclusive. Unless noted, % is set by controls: 0 for no effect and ±100 for the full control effect.

`Brc1ccccc1N=Cc1ccc(-c2ccccc2)cc1` gave ALOX12 inh 11.2%.
`CCOc1ccc(NC(=O)NCCN2CCN(c3cccc(C)c3C)CC2)cc1` gave IL-1B inflam inh -2.9, ALOX12 inh 0.0%, TDP1 cell noCPT 20.6µM*, HT1080 IDH1KD tx 2.4%, DT40 TDP1 CPT 20.6µM* and HT1080-NT tox 1.3%.
Screening COc1ccc(C(CNC(=O)c2ccc(S(=O)(=O)N3CC(C)CC(C)C3)cc2)N(C)C)cc1 (centres undefined) returned IL-1B inflam inh -52.2*, ALOX12 inh -14.1%, TDP1 cell noCPT 29.1µM*, HT1080 IDH1KD tx inconclusive, DT40 TDP1 CPT inconclusive and HT1080-NT tox inconclusive.
Screening CN(Cc1ccccc1)C(=O)c1ccc(NC(=O)Cc2ccc(NC(=O)C3CCN(C(=O)C4CCCC4)CC3)cc2)cc1 returned IL-1B inflam inh 20.5, ALOX12 inh 0.0%, TDP1 cell noCPT inconclusive, HT1080 IDH1KD tx -10.8%, DT40 TDP1 CPT inconclusive and HT1080-NT tox -12.9%.
`N#Cc1ccc(F)c(Cn2cnc3ccccc3c2=O)c1` gave ALOX12 inh 8.9%.
Cc1ccc(Nc2nc(-c3c(C)nc4sccn34)cs2)cc1 was read as ALOX12 inh 7.08µM*.
For CCn1c2ccccc2c2cc(NC(=O)c3cccc([N+](=O)[O-])c3)ccc21 the results were IL-1B inflam inh -13.4, ALOX12 inh 27.2%, TDP1 cell noCPT 20.6µM*, HT1080 IDH1KD tx inconclusive, DT40 TDP1 CPT 20.6µM* and HT1080-NT tox inconclusive.
`N#C/C(=N\Nc1ccc(Cl)cc1)C(=N)N1CCCCCC1` gave IL-1B inflam inh 4.3, ALOX12 inh 10.2%, TDP1 cell noCPT -2.9%, HT1080 IDH1KD tx 7.1%, DT40 TDP1 CPT -0.3% and HT1080-NT tox 7.9%.
For CCn1c(=O)cc(OCC(=O)Nc2cc(OC)c(OC)c(OC)c2)c2ccccc21 the results were ALOX12 inh -5.4%, TDP1 cell noCPT inconclusive and DT40 TDP1 CPT 14.6µM*.
`Fc1ccc(COc2ccccc2C(=S)N2CCCC2)cc1` gave IL-1B inflam inh inconclusive, ALOX12 inh inconclusive, TDP1 cell noCPT inconclusive, HT1080 IDH1KD tx 15.6%, DT40 TDP1 CPT inconclusive and HT1080-NT tox -0.5%.
Screening COc1ccccc1Cc1c(-c2ccc(C#N)cc2)nc2ccc(Br)cn12 returned IL-1B inflam inh -24.0, ALOX12 inh 25.1µM*, TDP1 cell noCPT 16.4µM*, HT1080 IDH1KD tx -17.4%, DT40 TDP1 CPT 20.6µM* and HT1080-NT tox -16.0%.
Screening Cc1cc(C)c2nc(NC(=O)[C@@H](NC(=O)c3cccc(S(=O)(=O)N4CCOCC4)c3)C(C)C)sc2c1 returned IL-1B inflam inh -8.4, ALOX12 inh -7.9%, TDP1 cell noCPT inconclusive, HT1080 IDH1KD tx -21.0%, DT40 TDP1 CPT 16.4µM* and HT1080-NT tox -9.7%.
CC1(C)CC(NC(=O)CC(=O)NC2CC(C)(C)NC(C)(C)C2)CC(C)(C)N1 was read as ALOX12 inh -2.2%.
CCN(c1ccccc1)S(=O)(=O)c1ccc(NC(=O)c2cc(=O)c3ccc(C)cc3o2)cc1 was read as ALOX12 inh -2.1%.
Screening O=C(CC1CCCN(c2cn[nH]c(=O)c2)C1)NCc1cccs1 (centres undefined) returned ALOX12 inh 39.1%.
Screening COc1ccc(C(c2nnnn2C(C)(C)C)N2CCN(C/C=C/c3ccccc3)CC2)cc1 (centres undefined) returned IL-1B inflam inh -16.3, ALOX12 inh inconclusive, TDP1 cell noCPT inconclusive, HT1080 IDH1KD tx 13.0%, DT40 TDP1 CPT inconclusive and HT1080-NT tox 24.5%.
`CCOc1ccc(Nc2nc(N)nc(CSC(=S)N3CCOCC3)n2)cc1` gave IL-1B inflam inh inconclusive, ALOX12 inh 0.0%, TDP1 cell noCPT 20.6µM*, HT1080 IDH1KD tx -13.5%, DT40 TDP1 CPT inconclusive and HT1080-NT tox -1.4%.
Cc1ccccc1OCC(=O)Nc1ccc(N2CCN(C(=O)c3ccco3)CC2)cc1 was read as IL-1B inflam inh inconclusive, ALOX12 inh 1.4%, TDP1 cell noCPT 20.6µM*, HT1080 IDH1KD tx -8.5%, DT40 TDP1 CPT inconclusive and HT1080-NT tox inconclusive.
Screening CC(=O)Nc1ccc(S(=O)(=O)N(Cc2ccco2)Cc2cc3ccccc3[nH]c2=O)cc1 returned IL-1B inflam inh 0.0, ALOX12 inh 9.7%, TDP1 cell noCPT inconclusive, HT1080 IDH1KD tx -8.6%, DT40 TDP1 CPT inconclusive and HT1080-NT tox -27.8%.
CCc1cc(OCCCCNCc2ccccc2)ccc1Cl was read as IL-1B inflam inh -101.6*, ALOX12 inh inconclusive, TDP1 cell noCPT 18.4µM*, HT1080 IDH1KD tx inconclusive, DT40 TDP1 CPT 20.6µM* and HT1080-NT tox 23.1µM*.
`O=C(N/N=C/c1ccc(-c2cccc([N+](=O)[O-])c2)o1)[C@H]1C[C@@H]1c1ccccc1` gave IL-1B inflam inh -19.8, ALOX12 inh -19.9%, TDP1 cell noCPT 16.4µM*, HT1080 IDH1KD tx -2.2%, DT40 TDP1 CPT 29.1µM* and HT1080-NT tox 3.9%.
Screening CCS(=O)(=O)N1CCc2cc(C(=O)N3CCN(c4cccc(C(F)(F)F)c4)CC3)ccc21 returned ALOX12 inh inconclusive, TDP1 cell noCPT 23.1µM* and DT40 TDP1 CPT inconclusive.
COCCn1c(C2CCCCC2)nc2sc3ccccc3c(=O)c2c1=O was read as IL-1B inflam inh -12.9, ALOX12 inh -3.5%, TDP1 cell noCPT 23.1µM*, HT1080 IDH1KD tx 3.0%, DT40 TDP1 CPT inconclusive and HT1080-NT tox inconclusive.
Screening CCN(CC)C(=O)C1=C(C)N(Cc2ccc(C(C)(C)C)cc2)C(=O)C(CC(=O)NC(c2ccccc2)c2ccccc2)C1 (centres undefined) returned IL-1B inflam inh inconclusive, ALOX12 inh -2.1%, TDP1 cell noCPT 11.6µM*, HT1080 IDH1KD tx inconclusive, DT40 TDP1 CPT 13µM* and HT1080-NT tox inconclusive.
`O=C(NCc1ccncc1)c1ccc2ccccc2n1` gave ALOX12 inh 6.6%.
For CCOC(=O)N1CCN(Cc2nc3cc(NC(C)=O)ccc3n2CC)CC1 the results were IL-1B inflam inh -12.3, ALOX12 inh 0.0%, TDP1 cell noCPT -1.5%, HT1080 IDH1KD tx 0.9%, DT40 TDP1 CPT -8.5% and HT1080-NT tox -0.1%.
Screening CC1(C(=O)NCc2cccc(C(F)(F)F)c2)CCN1CCc1ccccc1 (centres undefined) returned IL-1B inflam inh -9.1, ALOX12 inh 0.2%, TDP1 cell noCPT inconclusive, HT1080 IDH1KD tx -28.0%, DT40 TDP1 CPT inconclusive and HT1080-NT tox inconclusive.
CC(C)(C)OC(=O)[C@H](Cc1ccccc1)NC(=O)c1nc[nH]c1C(=O)NCc1ccccc1 was read as IL-1B inflam inh -29.1, ALOX12 inh -1.1%, TDP1 cell noCPT -29.6%, HT1080 IDH1KD tx 3.6%, DT40 TDP1 CPT inconclusive and HT1080-NT tox 2.6%.
